Measured values from PubChem BioAssay (NCI).
The panel holds about 83,000 compounds, 20% with a hit somewhere; the sample as a whole holds those more often.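 Negative percent growth values reflect cell death: -40 means 40% of the cells present at the start died, and -100 means all died.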 A number with no mark means an inactive call. Rule for the calls: active = growth percent below 10; inactive = the rest.

Test system: OVCAR-5 ovarian
Test: NCI-60 one-dose screen, 48 h (100 = growth as untreated, 0 = no growth, -100 = all killed)
Details: 10 µM unless noted

| SMILES | growth [%] |
| --- | --- |
| COC(=O)c1c(NC(=O)CSc2nnnn2-c2ccc(OC)cc2)sc(C)c1C | 103 |
| CCN(CC)CCNCC(=O)Oc1ccc(/C=C/C(=O)CC(=O)/C=C/c2ccc(OC(=O)CNCCN(CC)CC)c(OC)c2)cc1OC | 36.6 |
| Cc1ccc2c(c1)C(=O)/C(=C\Nc1ccc(C(N)=O)cc1)C(O)O2 (centres undefined) | 110 |
| COc1cc(/C=C/C(=O)C(C(=O)/C=C/c2ccc(OC(=O)CCNc3nnc(C)s3)c(OC)c2)C(=O)CCNc2nnc(C)s2)ccc1OC(=O)CCNc1nnc(C)s1 | 37.1 |
| [N-]=[N+]=NCc1cccc(/C(O)=C/C(=O)C(=O)O)c1 | 63.5 |
| Clc1ccc(C2c3ccccc3-c3nccn32)c(Cl)c1 (centres undefined) | 114 |
| O=C(O)C1CCN(S(=O)(=O)c2ccc(-c3ccccc3)cc2)CC1 | 125 |
| CSc1nc(N)c2c(n1)N(C)C=NS2(=O)=O | 93.7 |
| Cc1sc2nc(NCc3ccccc3)[nH]c(=O)c2c1C | 70.5 |
| Cc1cc(Br)c(C)cc1Br | 103 |
| O=C(/C=C(\Nc1ccccc1)c1ccccc1)c1cn(-c2ccc([N+](=O)[O-])cc2)nn1 | 116 |
| COc1ccc(C2=NN(C=O)C(c3cccc(Nc4ccnc5cc(Cl)ccc45)c3)C2)cc1 (centres undefined) | 51.5 |
| COc1ccc(NS(=O)(=O)N2CCCCC2)cc1 | 117 |
| C[C@H]1C(=O)N2c3ccccc3[C@@]3(O)C[C@@H](n4cnc5ccccc5c4=O)C(=O)N1[C@@H]23 | 110 |
